# Source: PubChem (National Center for Advancing Translational Sciences (NCATS))
# An excerpt weighted towards active compounds, which were near 3% of everything screened.
# Ub-GFP proteasome: proteasome inhibitors stabilizing ubiquitin-GFP reporter; 67,000 tested, under 10 active; Ubiquitin-GFP reporter cells, proteasome inhibition, GFP fluorescence; response scale: untreated = 0%, 10 µM MG-132 = 100%; Potency, µM (highest dose often 45.9 µM), without a hit: top-dose activation (GFP accumulation), usual class: activators; active = well fitted activation curve with a large enough effect, not every such curve was filed as active; inconclusive = small, poorly fitted or top-dose-only effect, or another doubt; inactive = no such curve, though single readings can be large or run the other way; also: potency is read from the fitted curve at half-maximal effect
#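 Proteasome blockade was scored as a rise in GFP-expressing U2OS cells carrying a ubiquitin(G76V)-GFP construct, imaged after 4 hr compound treatment at 37 °C across a 46 uM–2.9 nM series.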
# ERK AVP inh: inhibitors of vasopressin-stimulated ERK signaling pathway. Potency, µM (top dose mostly 57.5 µM), without a hit: top-dose activity, negative = inhibition, hits mostly inhibitors. hit rate 0.99% among 72,000. HEK293-V1b, vasopressin-stimulated pERK AlphaScreen; also: potency is read from the fitted curve at half-maximal effect; % is scaled to controls: 0 for no effect and ±100 for the full control effect; nearly all actives have a fitted effect of over 55% in size
#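 qHTS, compounds titrated on V1b-expressing HEK293 cells. Preincubation 30 min at 37C, vasopressin 25 nM for 5 min, lysis 10 min, bead incubation 5 hr at room temperature.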
# Tau fil binding: tau filament binding. P10636. recombinant tau filaments, thioflavin S fluorescence, 15 h; filaments grown with octadecylsulfate alongside compound. Potency, µM (top dose mostly 57.1 µM), inactives show top-dose activity change, negative = inhibition. hit rate 2% among 71,000;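 also: potency is read from the fitted curve at half-maximal effect; % is scaled to controls: 0 for no effect and ±100 for the full control effect; actives lower thioflavin S fluorescence by blocking filaments or displacing dye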
# Target sequence (P10636 whole entry, looked up): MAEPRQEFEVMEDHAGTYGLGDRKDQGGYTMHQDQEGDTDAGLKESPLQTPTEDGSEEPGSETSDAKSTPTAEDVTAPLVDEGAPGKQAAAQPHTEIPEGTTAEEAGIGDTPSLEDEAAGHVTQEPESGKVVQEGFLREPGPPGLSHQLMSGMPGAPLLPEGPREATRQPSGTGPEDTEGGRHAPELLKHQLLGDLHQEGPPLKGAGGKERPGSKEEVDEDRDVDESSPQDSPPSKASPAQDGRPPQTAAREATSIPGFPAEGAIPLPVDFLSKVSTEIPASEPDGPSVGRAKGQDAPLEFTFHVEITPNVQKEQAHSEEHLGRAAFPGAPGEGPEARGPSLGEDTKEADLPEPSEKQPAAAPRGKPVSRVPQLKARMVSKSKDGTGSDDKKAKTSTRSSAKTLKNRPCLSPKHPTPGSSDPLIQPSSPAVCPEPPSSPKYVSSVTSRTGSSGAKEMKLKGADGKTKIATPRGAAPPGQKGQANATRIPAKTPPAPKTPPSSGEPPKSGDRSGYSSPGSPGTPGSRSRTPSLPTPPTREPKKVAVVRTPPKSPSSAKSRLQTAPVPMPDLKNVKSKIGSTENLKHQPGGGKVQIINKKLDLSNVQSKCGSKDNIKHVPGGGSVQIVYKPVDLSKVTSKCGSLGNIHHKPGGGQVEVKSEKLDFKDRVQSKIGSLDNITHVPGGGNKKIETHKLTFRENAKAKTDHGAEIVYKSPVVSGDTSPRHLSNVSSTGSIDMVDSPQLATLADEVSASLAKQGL
#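 His-tagged recombinant human tau (exons 2, 3, 10; 1 uM final) fibrillized with 30 uM sodium octadecylsulfate, 15 h at 37 C, in pH 7.4 HEPES buffer with 10 uM thioflavine S and 5 mM DTT. Reduced ThS fluorescence (450/510 nm) marks activity.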
# Epigenetic mod: epigenetic modulators derepressing GFP locus in mouse cells; mouse C127i GFP locus derepression, cytometry, 30 h; Potency, µM (top dose mostly 46.1 µM), without a hit: at the highest dose GFP derepression (activation); hit rate 0.09% among 68,000; also: % of control where 0% means no effect
#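 Derepression screen: silenced CMV-GFP reporter in murine C127i cells, 30 h compound incubation at 37 C, washed cells imaged by laser-scanning cytometer to enumerate GFP-expressing objects of 20 to 120 um.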
# HBB splice mod: hemoglobin beta splicing modulation; Potency, µM (top dose mostly 46.1 µM), for inactives: at the top dose activation, usual class: activators; AID 925; HBB splicing reporter cell assay, activation; EGFP reporter with mutant IVS2-654 intron; response scale: normalised to 500 nM splice-correcting PNA; hit rate 0.06% among 65,000; also: potency is read from the fitted curve at half-maximal effect; 0% is about no effect
#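 HeLa cells stably expressing EGFP interrupted by mutant beta-globin intron 2 (IVS2-654), 500/well in 2% FCS. Treated with compound for 2 days at 37C. Splicing correction scored as total well GFP intensity (488 nm excitation, 500-520 nm emission); 500 nM antisense PNA served as control.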
# Hsp90 Hop PPI: changes Hsp90-Hop TPR2A binding signal, up or down; AlphaScreen TPR2A-His6 binding biotin-Hsp90 C-terminal peptide; Potency, µM (top dose mostly 57 µM), without a hit: at the highest dose activity change, negative = inhibition; hit rate 0.44% among 71,000; active = well fitted curve in either direction with a large enough effect; inconclusive = small, poorly fitted or top-dose-only effect, or another doubt; also: potency is read from the fitted curve at half-maximal effect; % is scaled to controls: 0 for no effect and ±100 for the full control effect
# Active calls of the source: *; i = inactive; u = inconclusive; x = not tested or not shown; ! = not active in a repeat; [ ] = another dose, or the depositor's remark. Unless noted, calls follow the shape of the dose curve; as a rule, active = well fitted curve in the direction sought with a large enough effect; inconclusive = small, poorly fitted or top-dose-only effect, or another doubt; inactive = no such curve, though single readings can be large; an effect the other way counts as inactive or inconclusive.
SMILES,Ub-GFP proteasome,ERK AVP inh,Tau fil binding,Epigenetic mod,HBB splice mod,Hsp90 Hop PPI
CN1C[C@@H](O)[C@@H](O)[C@@H](O)[C@@H]1CO,-5%,x,-2%,1%,0%,-2%
COn1c(=S)[nH]c2ccccc2c1=O,x,x,x,-4%[20.6 µM],x,x
O=C1c2c(O)cc(O)cc2O[C@@H](c2ccc(O)c(O)c2)[C@H]1O,4%,37%,-8%,0%,1%,u
CN1CCc2c(sc3c2C(=O)NC(c2cccs2)N3)C1 (stereo unspecified),0%,-22%,i,u,0%[0.369 µM],-8%
CCOC(=O)C1=C(C)NC(=O)NC1c1ccc(OC(C)C(=O)O)c(OC)c1 (stereo unspecified),-3%,-24%,6%,3%,0%,13µM*
Cc1nc(N2CCOCC2)c2nc(-c3ccccc3)n(CCN(C)C)c2n1,1%,-14%,-2%,x,2%,-2%
Oc1[nH]c2ccccc2c1/C=N/c1nccs1,-13%,-19%,13µM*,0%,-2%,-7%
O=C(O)C1Nc2c(O)cccc2C2C=CCC12 (stereo unspecified),3%,u,13µM*,0%,3%[57.5 µM],25µM*
Fc1ccccc1N1CCN(CCCNc2ccc3nncn3n2)CC1,-5%,11%,10%,x,1%,-2%[2.3 µM]
COc1ccc(Br)cc1CNc1ccc(O)cc1,-4%,-15%,32µM*,0%,0%,u
CC(=O)c1ccc2c(c1)N(CCCN(C)C)c1ccccc1S2,2%[20.5 µM],10%[25.7 µM],3.2µM*,3%[20.6 µM],-1%[20.6 µM],1%[26 µM]
CCCCCCCCCCCCCCCC(=O)NC[C@@H](COP(=O)([O-])OCC[N+](C)(C)C)OCC,-2%,u,176%,-2%,1%,-13%
C=CCSc1nnc2c(n1)OC(c1cccnc1)Nc1ccccc1-2 (stereo unspecified),11%,-4%,-5%,2%,-6%,-2%
CCCCOC(=O)c1[nH]c2c(c1C)C(=O)CC(c1cc(OC)c(OC)c(OC)c1)C2 (stereo unspecified),-3%,25µM*,192%,-7%,-1%,-4%
CCc1nc2n[nH]c(N)c2c2c1CCCC2,x,x,x,5%[20.6 µM],x,x
COc1ccc(NC(=O)Nc2ccc(N(C)C)cc2)cc1,0%,-12%,16µM*,-2%,0%,-21%
OCc1cn(-c2ccccc2)nc1-c1ccc2c(c1)OCCO2,4%,25µM*,3%,2%,-1%,-2%
Cc1ccc(-c2noc(CN(C(=O)CCCN3C(=O)c4ccccc4C3=O)C(C)C)n2)cc1,-3%,-7%,16µM*,0%,0%,1%
COc1cccc(Cn2c(=O)c(-c3cccc(C#N)c3)nc3cnc(N4CCN(C)CC4)nc32)c1,7%,37%,3.2µM*,0%[9.22 µM],2%,-1%
CCOC(=O)c1ccc(N)cc1,3%[20.5 µM],-3%,4%[25.6 µM],0%[20.6 µM],1%[20.6 µM],3%[26 µM]
O=c1/c(=C/c2ccccn2)sc2nc3ccccc3n12,12%[9.17 µM],-17%,0.5µM*,2%,-2%[0.0738 µM],-3%[11 µM]
N#Cc1c(NC(=O)C(F)(F)F)sc2c3c(=O)c4ccccc4c(=O)c=3oc3ccccc3c12,-6%[9.17 µM],-1%[11.5 µM],4µM*,0%[9.22 µM],2%[9.22 µM],-6%[11 µM]
COc1ccc(OC)c2c(C)cc(N3CCN(C(=O)c4ccc(F)cc4)CC3)nc12,-8%,32µM*,-28%,-2%,-1%,-9%
Cn1c(NCc2ccccc2O)nc2ccccc21,2%,-25%,-8%,0%,-3%,-5%
CC(C)n1cc(/C=C(\C#N)S(=O)(=O)c2ccccc2)c2ccccc21,12%,42%,7.9µM*,7%,2%,24%
SMILES,Ub-GFP proteasome,ERK AVP inh,Tau fil binding,Epigenetic mod,HBB splice mod,Hsp90 Hop PPI
c1ccc(CNc2ccnc(-c3ccoc3)n2)cc1,7%,-20%,3%,5%[9.22 µM],0%,-28%
Cc1cc2oc3c(c(=O)c2cc1C)C(c1ccc(C(C)C)cc1)N(CCCN1CCOCC1)C3=O (stereo unspecified),2%,x,4µM*,x,0%,-9%
COc1ccc(-c2cc([C@H](O)[C@@H]3CCCCN3)c3ccccc3n2)cc1,-1%[9.17 µM],35%[11.5 µM],-5%[11.4 µM],3%[9.22 µM],1%[9.22 µM],-4%[11 µM]
COCCCNC(=O)CS(=O)(=O)Cc1nc(-c2ccccc2C)oc1C,-6%,-1%,-6%,-4%,-1%,-6%
CCCN(CCC)c1nc2ccccc2nc1C(C#N)C(=O)OCCOC (stereo unspecified),4%,-21%,1.3µM*,0%,4%[57.5 µM],-4%
CCOC(=O)c1cccc(NC(=O)c2cnc3ccccc3n2)c1,0%,5%,25µM*,-3%,-3%,1%
CCN(CC)c1ccc(NC(=O)c2ccc(Br)o2)c(C)c1,0%,25µM*,u,6%,5%,-18%
COc1ccc(C2c3c(oc4ccc(C)cc4c3=O)C(=O)N2c2cc(C)ccn2)cc1OC (stereo unspecified),4%,-6%,u,4%,3%,-1%
Cc1ccc(S(=O)(=O)N=Nc2c(O)[nH]c3cc(O)c(C(=O)O)cc23)cc1,0%[9.17 µM],-14%[11.5 µM],-8%[11.4 µM],3%[9.22 µM],3%[9.22 µM],-1%[11 µM]
Brc1ccc2ncnc(Nc3ccc(N4CCOCC4)cc3)c2c1,u,u,16µM*,0%,1%,-29%
Oc1c(/C=N/c2ncn[nH]2)ccc2ccccc12,-7%,-4%,13µM*,1%,-1%,-6%
CN(C)CN1C(=O)S/C(=C2/C(=O)N(CN(C)C)c3ccccc32)C1=O,-4%[9.17 µM],-9%[11.5 µM],5%[11.4 µM],7%[9.22 µM],2%[9.22 µM],3%[11 µM]
O=c1c(O)c(-c2ccc(O)cc2)oc2cc(O)cc(O)c12,8%,u,32µM*!,-5%[9.22 µM],-1%,-6%
COc1cc2cc3c4cc(OC)c(OC)cc4cc[n+]3c(C)c2cc1OC,7%[20.5 µM],u,184%[25.6 µM],0%[20.6 µM],1%[20.6 µM],u
O=C1c2ccccc2[C@@H]([C@@H]2c3ccccc3C(=O)c3cc(Br)ccc32)c2ccc(Br)cc21,-5%[9.17 µM],u,-6%[11.4 µM],-2%[9.22 µM],-1%[9.22 µM],-7%[11 µM]
Nc1ccc2c(c1)C(=O)c1ccccc1C2=O,x,u,1.6µM*,x,-1%,-9%
CCOC(=O)c1nn(-c2ccc(OC)cc2)c(=O)c2c(N)scc12,-5%,u,16µM*,2%,-2%,-13%
c1csc(CNc2nc(-c3ccoc3)nc3ccccc23)c1,-2%,-21%,25µM*,6%[9.22 µM],9%,-9%
Cc1ccc(SCN2CCCCC2)cc1 (tested in a mixture with another compound),-1%[9.17 µM],-13%[11.5 µM],-4%[11.4 µM],-1%[9.22 µM],0%[9.22 µM],-4%[11 µM]
